Out of some 53,000 sequences screened, about 3,700 (7%) were called active. This is one part of a sample in which actives are shown more often than they occur. Unmarked numbers belong to inactive results.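 How the source made its calls: active means gene knockdowns whose robust z-score for IL-1 alpha signal is at least 2 or at most -2, so actives lie on both sides; inactive means the rest.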

The assay can be described thus: Components of the Cytosolic LPS Sensing Pathway: Gene Identification via Genome-wide siRNA Screen. The note with it: RAW264.7 macrophages, IL-1a HTRF, actives lie on both sides, screened at 100 nM (by protocol), cells primed 5 h with Pam3CSK4 first. The source says: Non-canonical inflammasome activation by cytosolic LPS is a critical component of the host response to Gram-negative bacterial infection, however we lack a comprehensive understanding of the cellular processes that control this pathway. Here we describe a genome-wide siRNA screen to identify genes regulating the mouse macrophage IL-1 alpha response to cytosolic LPS.
RAW264.7 cells were maintained in complete DMEM media, comprising DMEM with 4.5 g/L glucose, 10% FBS (Gemini Bio-Products, West Sacramento, CA), 2 mM Glutamine (Lonza) and 20 mM HEPES (Lonza), hereafter complete DMEM.
The RNAi screen was conducted in 384-well format using the Ambion Silencer Mouse Genome siRNA Library (#4391425), which consists of three unique, nonoverlapping, nonpooled siRNAs for each of 17,000 gene targets. siRNA reagents ([…]) were stamped into 384-well white flat-bottom microplates (Corning, 3570) using a Velocity11 VPrep liquid handling system (Agilent) integrated into a BioCel robotic platform (Agilent) in columns 1-22, leaving columns 23-24 empty for negative (Ambion, Negative control #1) and positive (mouse Casp4) controls, respectively. The median value of each plate's negative control column was used to normalize sample wells, and the positive control was used to assess transfection efficiency and assay performance.
Lipofectamine RNAiMAX Transfection Reagent ([…]; Invitrogen) was added in […] serum-free, antibiotic-free media to plate wells using a Thermo Scientific Matrix WellMate and Microplate Stacker. Plates were incubated for 45 min at room temperature to allow for the sufficient formation of siRNA-lipid complexes. Cells were seeded at a density of 1x10^4 cells per well in 20 microL media containing 20% (vol/vol) FBS without antibiotics. The final concentration of siRNA in each well was 100 nM. Cells were cultured for 48h at 37 degrees C in 5% CO2 before addition of […] of TLR ligand Pam3CSK4 for 5 hours. The medium was then removed, replaced with […] growth media and cell were transfected with […] of LipidA and TransIT-TKO (Mirus) for 24 hour. At the end of the LipidA treatment, […] of supernatant was transferred to a 384 Greiner Bio-one non-binding low volume plate and […] of IL-1a HTRF reagent (Cisbio, 62MIL1APEH) was added and incubated at room temperature overnight. The plates were read on an EnVision plate reader (PerkinElmer). Cell viability was measured by adding 20ul Cell Titer Glo to the original plate and running a luminescence read on the EnVision. The quantified IL-1a signal for each siRNA gene-targeted well was divided by the median of the negative control wells and multiplied by 100 to achieve a negative control normalized value for each well/siRNA. This normalized value was then used to generate a robust z-score by first taking the log of each value and then by subtracting the median and dividing by the […].
With GGAACACAAUAGUACAUACTT against Slc2a4, the z-score is 3.98 (active).
Take GCAUUAGGAAUUCAAUUAGTT against Adamts1: the z-score was 0.813.
As for CCCACGGAGGCAAUAAAUATT against Crygn, the z-score was -0.155.
Under CCUAUAAUGGAGAUGAUACTT against Spty2d1 stands -0.46; under GAUAACAAGCAUCUCAUGUTT against Krtap6-5, -0.411; under GGUGGUGUGUGAUGAGAAUTT against Pabpc6, 0.649.
Under CCAUGAGAACCUGAUGAAUTT against Pag1 stands -2.38 (active); under GCAACUGUUCUACGUCUGATT against Tmprss2, 1.63.
Under GGAGCUCUUUGAGUACAUCTT against Ift46 stands 2.48 (active); under GCAUGUUUGGAUUGCUAUUTT against Olfr653, 0.999.
For GGUCAUCAGUGAUCAGUCATT against Mre11a, the z-score is -1.33.
With GGAAAACAACACGAUGAAATT against Tex13b, the z-score is -1.72.
Under CGAGUUUAAAGUGAGAAGATT against Pou1f1 stands 0.488; under GGUCUGGUCAUCUCAGUUUTT against Tmem159, 3.53 (active); under “GGCGAAAAGCCGUUCCAUUTT against E430018J23Rik”, 0.664.
The same measure for GGGAGUUAUAUUAGUCUAUTT against Rab18: 0.436.
As for GGAUUUACCUUACAAAAGUTT against Aff2, the z-score was 0.578.
Turning to GGGAAGAGCCCUAAUAUUATT against Aldh1a2, the z-score is -0.098.
In the case of CAUUUACAUUCUUAUUACCTT against Olfr473, the z-score is -1.43.
In the case of CGACACACCUAGCUAAACCTT against Dgkeos, the z-score is -1.98.
Regarding GGAACUGCUCAAGAUCAAGTT against Plagl2, the z-score was 1.92.
Under GGAGGGUACUCACAGGAAATT against Olfr411 stands -2.05 (active); under CCUGUCCAGGGUUUGACCATT against Man2c1, -1.12.
In the case of GCAUUUGGGCAACGAGAUGTT against Nr5a1, the z-score was -1.3.
The same measure for GCAACUUUUAAUUGGUCUATT against Agrn: -0.537.
For GAGCAAUAAGCUAGGGUGATT against Olfr1428, the z-score was 0.239.
As to GGUGGUCUCCUACAAUGCCTT against Olfr1451, the z-score was 2.3 (active).
The same measure for GGAUAUCACCCACAAUAAATT against Vps28: -0.653; for GGAAUACGUAUACUUCAGCTT against Dipk1c: 0.495; for GGCUUGUCGUCCUGGUGUATT against Rprd2: 0.219.
The same measure for GCCUUGUCUAUAGGACUGUTT against Grm6: -0.00801.
Turning to “GGGCCUCUUCCUUAAGCAUTT against Snx8”, the z-score was -0.382.
The same measure for GCCCUCUGUGAGUAGUAAUTT against Shroom3: 0.603; for GCCUCAUCGUUGCUGACUATT against Pde3b: -2.04 (active); for CCCAACAAAUACCACUACATT against Usp20: -1.39.
The same measure for GGGAAGGAAUAUGAUGGGCTT against Sik3: -0.704.
The same measure for GGAGCUGUAUCGCACGAAATT against Ehd2: -0.689; for AACUGUACAUUGAAGCAGATT against Cstf3: 0.391; for GGUGAUUCAGAUAAAAGAGTT against Mbtps1: 0.265.
Turning to UGGUCGGCUAGAUGAUGGATT against Wdr34, the z-score was -0.7.
Under GCACUAUGGGUGUCAUGGUTT against Mon1a stands -3.1 (active).
Under CCAUCUGGACUUCAGUUUUTT against Rap1gap2 stands 0.901.
Under GGAGAAAGGAUUAUAGAUGTT against Klk7 stands 0.202.
For the sequence GCUUUAUUCACUCACUUUCTT against Chsy3, the z-score is 0.814.
The same measure for GCUGUUGUUUGCUAGCAAATT against Lipa: 0.973; for CGUACAAAGGUAGUAUACCTT against Pi4k2a: 1.1; for CCUGAAAGUCGUUUAUCGCTT against Il7r: 2.74 (active).
GGUUCCUAAACAUACUUGUTT against Swi5: the z-score was 0.478.
The same measure for GGAUGCCUAUCACAAGCAGTT against Pacsin1: -0.478; for UCUUACAAACUAGCUCUCCTT against Crabp2: -0.777; for CCUUCAAUCUUUCUUUCUGTT against Olfr1465: -0.635.
For the sequence GGUUUCUUCAUCUUGUAUUTT against Gjd4, the z-score is 0.184.
In the case of GGAAUGAAACCAAGUAUAATT against Calcb, the z-score was 0.853.
Regarding GGUCCAUUAGCUAAAUCUUTT against Mysm1, the z-score is 1.87.
For GGACACAUGGAAGAGGAUUTT against Rnf139, the z-score is 0.513.
The same measure for GGAACAUCAAGGGAAUUAUTT against Zfp638: 2.36 (active).
In the case of GCAUGAACUUACCCUAUUATT against Vmn1r197, the z-score is -1.25.
Under CGAUAUCAAGAGUGCAUGATT against Gas6 stands 2.97 (active); under CCAUGGACUUUCUCGAAGATT against Ceacam11, 0.612.
Under CCAUCAUUUAUGAAGACCCTT against Dcaf7 stands -1.44; under CCCGAGACCAUUAAUGAUUTT against Snx3, -0.306.
Regarding GGCCUUGAAGCAGAAGUCUTT against Gfra1, the z-score is -1.21.
The same measure for CCUACUCUCUAGAAAAGGATT against Olfr1006: -1.76; for GGAAACAGCAUCAUCAUGUTT against Snrpg: -2.28 (active); for GCUACUAAACAAGCCGGCATT against Msl1: 0.341.
For the sequence GGCAUUGGUGUUUCAUUAATT against Gpm6a, the z-score is 1.2.
The same measure for GCCAAACGAACAACAAAACTT against Chrm3: -0.166; for GCAGUGUCGCAUUACAUCGTT against Sec16a: 3.45 (active).
Under GGCUGAGAACAAUAUGUAUTT against Ccdc80 stands 0.323; under GGUAAGGUUACAGCACUGATT against Chac2, -0.489.
Under GGGCUACCUCAGUUUAAACTT against Spic stands 0.763; under CGAGCUGUUAGAAUUCAGATT against Jakmip1, -0.818; under GCAGCAUGAAUCACACCUUTT against Dtd2, -1.29.
Take GCAGGACUUACAUGAGAAUTT against Fam13c: the z-score is 0.534.
The same measure for GGGUAUUGCUGGACAACGUTT against Col1a1: 3.85 (active); for GGGAUCCUUAUUUCAUACUTT against Olfr868: 1.16; for GGGAUGCUAACAGGUGUCATT against Tkfc: -0.12.
As to GGUAGAUAACCUGAUUUAUTT against Slc7a6, the z-score was 2.22 (active).
Under GGACCUGAAGGCUGAAAUUTT against Ing4 stands 3.08 (active); under CCUUUUUUUGGUAACUCGUTT against Sox11, -0.0308.
The same measure for CCGGCUAUGAAGAUGAGUATT against Cox6a1: 3.21 (active); for GCAUCUGCAUUUUUUGCUATT against Prox1: 1.29.
Consider GAAUCUGGUGAAGUAUUAUTT against Phip, for which the z-score was 0.518.
As for GGUGGUUUUCAGCAAGUACTT against Pde9a, the z-score is -0.514.
As for CCUAGAUUCUGAAUUCGAATT against Pdzd8, the z-score is -1.09.
GCAGAAUUGAGUCACCCAATT against Sp1: the z-score is -2.56 (active).
Under GGUCUUCAGCCCAAGAAAUTT against Dsg2 stands 0.127; under GCUGUCUCAAUCACCCUAATT against Olfr1427, -1.23.
As for GGAAGCAAUGUGAGAAAUUTT against Tmem91, the z-score was 2.54 (active).
The same measure for GGGAAGUGACAUAUUCUCGTT against Brf2: -0.277; for GCUAACGAUAUUUAUCACGTT against Olfr385: -0.474.
The same measure for GCCCAAAGGUCAAGGAUAUTT against Rptn: -0.036; for GCUUUGAAAUCUGAAUCAGTT against Terf2: 2.06 (active); for GGAAUUUAUUCACCCAGACTT against Sirt2: -1.51.
The same measure for GCUACCAUCUGCUAAUACATT against Smg1: 3.65 (active); for CCGUGAUCUUAAACCCUCUTT against Mapk7: -0.988; for CCAUUCAAUGGUAACUGAATT against Olfr229: -0.382.
As for GCGCAUCGAAAAAUGGAUUTT against Rgl3, the z-score is 0.236.
As to GGCCAGAUAGCAAAACAGCTT against Mpst, the z-score was 0.897.
Turning to GCCAACGAGAGUAAACACGTT against 5930403N24Rik, the z-score is -0.0706.
The same measure for GGAGGUCUGGAUUAACUGUTT against Cd163l1: 2.2 (active); for GGAAGAAAACGCAACUAUATT against Atp1b3: 0.246; for GGAAGAAACGGAGACUCAATT against Dpf1: 0.052.
Consider GGCAUGAUCAGCACAUCACTT against Rpap1, for which the z-score was 0.578.
Consider GGAUAACUGCUUCAUUUCCTT against Agbl1, for which the z-score was 0.62.
Under GGUACCUCUUCUCCUAAAGTT against Vps16 stands 0.106; under “GGAGAUGAAAUCUACAAAUTT against Igfbp1”, -0.592.
Under GGCCGAUUCCAUUGUACAGTT against Fam177a stands 3.54 (active).
